CXXC DNA block – qHTS Fluorescence Polarization Assay for Inhibitors of MLL CXXC domain - DNA interaction. Histone-lysine N-methyltransferase 2A (Homo sapiens), Q03164. MLL-CXXC / FITC-HOXA9 DNA fluorescence polarization. Potency, µM (doses to about 115 µM), hits mostly inhibitors. 0.037% of 290,000 active. AID 2662, 2010; active means well fitted inhibition curve with a large enough effect in the polarisation, with a control signal flat, not every such curve was filed as active; inconclusive means small, poorly fitted or top-dose-only effect, or effect the other way, or a change in a side signal; inactive means no such curve, though single readings can be large or run the other way; the % refers to the polarisation
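Fluorescence polarization: 7 uM MLL-CXXC (stock) preincubated 5 min with compounds, then 50 nM fluorescein-HOX-A9 DNA (stock) added; 30 min ambient. Buffer 50 mM Tris-HCl pH 7.5, 50 mM NaCl, 1 mM DTT, 0.05% BSA.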
Menin-MLL FL inh – qHTS Assay for Inhibitors Targeting the Menin-MLL Interaction in MLL Related Leukemias: Competition With Fluorescein Labeled MLL-derived Peptide. 290,000 tested, under 10 active. AID 1766, 2009. FP activity change, % at 61.4 µM. Fluorescence polarization, fluorescein-MLL peptide displacement from menin; active means well fitted curve in the direction sought with a large enough effect in the polarisation, not every such curve was filed as active; inconclusive means small, poorly fitted or top-dose-only effect, or effect the other way, or a change in a side signal; inactive means no such curve, though single readings can be large or run the other way; the % refers to the polarisation
TRPV1 ag – HTS Assay for Compounds that Act as Agonists of the Vanilloid Receptor 1; Transient receptor potential cation channel subfamily V member 1 (Homo sapiens), Q8NER1; TRPV1-expressing cells, Fluo-8 calcium influx, agonist mode; activation, % at 8.33 µM; 0.19% of 320,000 active; in the data active means activation above about 80%; inconclusive means between about 30% and that limit
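Cells expressing TRPV1 were dye-loaded with Fluo-8 and read kinetically: 10 s baseline, 3 min after compound (agonist portion), then 2 min after EC20 capsaicin (allosteric enhancer portion). Calcium-bound dye fluorescence at 480/520 nm.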
TRPV1 PAM – HTS Assay for Compounds that Act as Potentiators of the Vanilloid Receptor 1; Transient receptor potential cation channel subfamily V member 1 (Homo sapiens), Q8NER1; TRPV1-expressing cells, Fluo-8 calcium influx, capsaicin EC20 potentiation; potentiation, % at 8.33 µM; 0.02% of 320,000 active; in the data active means potentiation above about 80%; inconclusive means between about 30% and that limit
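Fluo-8 calcium influx in TRPV1-expressing cells, kinetic read (ex 480/em 520 nm). Compound added and read 3 min for agonist activity, followed by capsaicin at EC20 final and 2 min further read for enhancement.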
Menin-MLL TR inh – qHTS Assay for Inhibitors Targeting the Menin-MLL Interaction in MLL Related Leukemias: Competition With Texas Red Labeled MLL-derived Mutant Peptide | Menin + Texas Red MLL mutant peptide, fluorescence polarization | Potency, µM (highest dose often 61.6 µM), usual class: inhibitors | 0.23% of 270,000 active; active means well fitted inhibition curve with a large enough effect in the polarisation, with a control signal flat, not every such curve was filed as active; inconclusive means small, poorly fitted or top-dose-only effect, or effect the other way, or a change in a side signal; inactive means no such curve, though single readings can be large or run the other way; the % refers to the polarisation
Target sequence (O00255 whole entry, looked up): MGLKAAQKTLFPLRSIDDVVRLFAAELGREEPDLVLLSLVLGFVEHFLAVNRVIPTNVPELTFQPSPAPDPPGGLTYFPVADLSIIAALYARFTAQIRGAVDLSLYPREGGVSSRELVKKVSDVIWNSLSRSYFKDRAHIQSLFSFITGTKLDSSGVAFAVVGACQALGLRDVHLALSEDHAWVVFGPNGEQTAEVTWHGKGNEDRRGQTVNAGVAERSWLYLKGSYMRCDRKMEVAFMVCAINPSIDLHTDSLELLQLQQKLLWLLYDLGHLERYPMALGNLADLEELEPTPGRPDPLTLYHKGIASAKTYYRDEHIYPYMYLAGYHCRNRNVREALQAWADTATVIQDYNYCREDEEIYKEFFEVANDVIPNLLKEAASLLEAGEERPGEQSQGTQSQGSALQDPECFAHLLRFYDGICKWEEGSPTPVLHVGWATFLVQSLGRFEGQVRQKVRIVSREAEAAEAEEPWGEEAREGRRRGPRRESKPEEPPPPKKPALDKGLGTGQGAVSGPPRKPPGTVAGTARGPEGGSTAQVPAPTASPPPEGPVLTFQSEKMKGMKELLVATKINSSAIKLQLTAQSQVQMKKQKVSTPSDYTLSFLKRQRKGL
Each line names hits and unclear results; the compound was inactive in the other large screens. Only some compounds are listed: those with a hit (about 0.32% of all), similar ones and a draw of the others.

COc1ccc(-c2cc(=O)c3c(O)cc(O[C@H]4OC(COC5OC(C)C(O)C(O)[C@H]5O)C(O)C(O)C4O)cc3o2)cc1O (some centres not stated)	Menin-MLL TR inh 25µM (no result: TRPV1 ag, TRPV1 PAM)
C=C(C)c1cccc(C(C)(C)NC(=O)Nc2ccc(C(N)=O)cc2)c1	TRPV1 ag inconclusive
Cc1ccc(C(=O)Nc2ccc3ncccc3c2)cc1	TRPV1 ag inconclusive
COc1ccc(C)cc1N(C(=O)c1snc(C(N)=O)c1N)C(C(=O)NC1CCCC1)c1ccc(F)cc1 (configuration not stated)	TRPV1 ag 99.2 (no result: Menin-MLL FL inh, Menin-MLL TR inh)
O=C(NC(=S)Nc1nc(-c2cccc3ccccc23)cs1)c1cc2ccccc2o1	Menin-MLL TR inh 25.1µM
COc1cccc(CC(=O)N2CCc3nc(-c4ccc(OC)cc4C)c4c(c3C2)CO[C@@H](c2ccccc2)C4)c1	none (no result: CXXC DNA block, TRPV1 ag, TRPV1 PAM)
N=c1c2c(-c3ccccc3)c(-c3ccccc3)n(Cc3ccccc3)c2ncn1CCCn1ccnc1	Menin-MLL TR inh 22.4µM
O=C(Nc1ccc(Br)cc1)c1ccc2ncsc2c1	TRPV1 ag inconclusive
CC(C)(C)c1ccc(C(=O)Nc2cccnc2)cc1	TRPV1 ag 94
COc1ccc(NC(=O)c2ccc3c(c2)N(C)CCS3)cc1	TRPV1 ag 96.6 (no result: CXXC DNA block)
Cc1cnc(NC(=O)c2cc3c(s2)CCCC3)s1	TRPV1 ag 89, Menin-MLL TR inh inconclusive
CCc1ccc(NC(=O)c2ccc3ncsc3c2)cc1	TRPV1 ag 85.7
CCCCc1nc2c(c3c1C[C@H](C)OC3)CN(C(=O)N[C@@H](C)c1ccccc1)CC2	none (no result: CXXC DNA block, TRPV1 ag, TRPV1 PAM)
CC(C)(C)c1cc(C(=O)NNC(=O)c2ccc(Cl)cc2)no1	TRPV1 ag 82 (no result: Menin-MLL TR inh)
Clc1ccc(Sc2cc(Cl)c(Cl)cc2Cl)cc1	Menin-MLL FL inh inconclusive (no result: CXXC DNA block, TRPV1 ag, TRPV1 PAM)
O=C(Nc1ccc(Cl)c(Cl)c1)Nc1nnc(CC2=CCCCC2)s1	Menin-MLL TR inh 25.1µM
COC(=O)c1cn(NC(=O)c2ccc3c(c2)OCO3)c(=O)c2ccccc12	TRPV1 ag 80.5
O=C(O)COc1cccc2c1CCC=C2CCO/N=C(\c1ccccc1)c1cccnc1	none (no result: CXXC DNA block, TRPV1 ag, TRPV1 PAM)
COc1cc(/C=C2\CCCc3c2nc2ccccc2c3C(=O)O)cc(Br)c1O	Menin-MLL FL inh inconclusive
COc1ccc(C(=O)Nc2ccc3ncccc3c2)cc1	TRPV1 ag 90.7
O=C(Nc1cccnc1)c1ccc(C(=O)Nc2cccnc2)cc1	none
C=CCN1c2ccccc2[C@]23C[C@@H](C(=O)OC)N(S(=O)(=O)CCCC)C2=NC(C(=O)OC)=C(C(=O)OC)[C@H]13	none (no result: CXXC DNA block, TRPV1 ag, TRPV1 PAM)
C[C@H]1COC(=O)O1	none (no result: CXXC DNA block, TRPV1 ag, TRPV1 PAM)
COC(=O)Cc1ccc(NC(=O)c2ccc(C(C)(C)C)cc2)cc1	TRPV1 ag 81
CC(C)(C)c1ccc(NC(=O)c2ccsc2)cc1	TRPV1 ag 83 (no result: Menin-MLL TR inh)
COc1ccc2[nH]c(S(=O)Cc3ncc(C)c(OC)c3C)nc2n1 (configuration not stated)	none (no result: TRPV1 ag, TRPV1 PAM)
Cc1ccc(NC(=O)c2ccsc2)cc1NS(C)(=O)=O	none
C(=C\c1ccccn1)/c1ccccn1	Menin-MLL TR inh 13µM
CSCC[C@H](N)C(=O)N[C@@H](C)C(=O)NCC(=O)N[C@@H](CCCN=C(N)N)C(=O)N[C@@H](CO)C(=O)NCC(=O)N[C@@H](CC(=O)O)C(=O)N[C@@H](CO)C(=O)N[C@@H](CC(=O)O)C(=O)N[C@@H](CCC(=O)O)C(=O)N[C@@H](CC(=O)O)C(=O)N[C@@H](CC(C)C)C(=O)N[C@@H](CC(C)C)C(=O)N[C@@H](CCCCN)C(=O)N[C@@H](C)C(=O)N[C@H](C(=O)O)C(C)C	none (no result: CXXC DNA block, TRPV1 ag, TRPV1 PAM)
